Assay results published in PubChem BioAssay (EPA / NIEHS).
Results filed as inconclusive are left out. Activity calls are given as the source filed them. The calls were made as follows: active = hit-call score of the fitted dose curve at least 0.9, where 1 is the maximum; inconclusive = response in the unintended direction; inactive = score below 0.9.

Tests used:
[1] = target: Tyrosine-protein phosphatase non-receptor type 11 (Homo sapiens) (UniProt Q06124); assay: NVS_ENZ_hPTPN11: NovaScreen (NVS) Enzymatic Assay for human Protein Tyrosine Phosphatase Non-receptor Type 11 (PTPN11) (AID 2283202)
Procedure, shortened: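 Recombinant human PTPN11 activity on a fluorescent substrate, with substrate/product separated by electrophoretic mobility shift; read 0.5 h after dosing, loss of signal vs DMSO. Duplicate 25 uM screen, then concentration-response up to 50 uM.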

[2] = target: human Protein Tyrosine Phosphatase Non-receptor Type 6 (PTPN6), PTPN6 (gene 5777) (UniProt P29350); assay: NVS_ENZ_hPTPN6: NovaScreen (NVS) Enzymatic Assay for human Protein Tyrosine Phosphatase Non-receptor Type 6 (PTPN6) (AID 2283210)
Procedure, shortened: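 Cell-free assay with recombinant PTPN6 expressed in SF9 cells, fluorescent substrate, product separated from substrate by electrophoretic mobility shift; read 1.33 hours after dosing. Primary screen in duplicate at 25 uM, actives retested in concentration series; DMSO baseline.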

[3] = target: human Protein Tyrosine Phosphatase Receptor Type B (PTPRB), PTPRB (gene 5787) (UniProt P23467); assay: NVS_ENZ_hPTPRB: NovaScreen (NVS) Enzymatic Assay for human Protein Tyrosine Phosphatase Receptor Type B (PTPRB) (AID 2283211)
Description: NVS_ENZ_hPTPRB is a biochemical, single-readout assay that uses extracted gene-proteins in a cell-free assay. Measurements were taken 1 hour after chemical dosing in a 384-well plate.NVS_ENZ_hPTPRB is one of one assay component(s) measured or calculated from the NVS_ENZ_hPTPRB assay. It is designed to make measurements of enzyme activity, a form of enzyme reporter, as detected with fluorescence intensity signals by Fluorescence and electrophoretic mobility shift technology.Data from the assay component NVS_ENZ_hPTPRB was analyzed into 1 assay endpoint. This assay endpoint, NVS_ENZ_hPTPRB, was analyzed in the positive analysis fitting direction relative to DMSO as the negative control and baseline of activity. Using a type of enzyme reporter, loss-of-signal activity can be used to understand changes in the enzymatic activity as they relate to the gene PTPRB. Furthermore, this assay endpoint can be referred to as a primary readout, because this assay has produced multiple assay endpoints where this one serves a enzymatic activity function. To generalize the intended target to other relatable targets, this assay endpoint is annotated to the phosphatase intended target family, where the subfamily is receptor tyrosine phosphatase. […]

Sequence of Tyrosine-protein phosphatase non-receptor type 11 (Homo sapiens) (Q06124 whole entry, looked up): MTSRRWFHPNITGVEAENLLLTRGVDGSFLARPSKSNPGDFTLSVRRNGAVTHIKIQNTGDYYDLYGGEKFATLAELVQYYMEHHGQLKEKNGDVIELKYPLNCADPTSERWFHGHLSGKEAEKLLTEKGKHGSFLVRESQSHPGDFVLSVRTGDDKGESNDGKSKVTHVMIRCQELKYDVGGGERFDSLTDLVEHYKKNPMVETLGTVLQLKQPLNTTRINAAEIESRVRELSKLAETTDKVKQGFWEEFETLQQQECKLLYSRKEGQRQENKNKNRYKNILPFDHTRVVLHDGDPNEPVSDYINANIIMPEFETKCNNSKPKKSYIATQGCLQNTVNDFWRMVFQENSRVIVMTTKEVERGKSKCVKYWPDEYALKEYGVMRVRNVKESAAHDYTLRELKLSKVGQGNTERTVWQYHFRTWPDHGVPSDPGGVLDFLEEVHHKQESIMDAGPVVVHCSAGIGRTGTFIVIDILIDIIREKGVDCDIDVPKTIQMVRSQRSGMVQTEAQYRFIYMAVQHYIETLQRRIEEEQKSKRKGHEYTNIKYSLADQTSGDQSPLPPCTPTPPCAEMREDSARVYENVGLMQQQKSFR
Sequence of human Protein Tyrosine Phosphatase Non-receptor Type 6 (PTPN6), PTPN6 (gene 5777) (P29350 whole entry, looked up): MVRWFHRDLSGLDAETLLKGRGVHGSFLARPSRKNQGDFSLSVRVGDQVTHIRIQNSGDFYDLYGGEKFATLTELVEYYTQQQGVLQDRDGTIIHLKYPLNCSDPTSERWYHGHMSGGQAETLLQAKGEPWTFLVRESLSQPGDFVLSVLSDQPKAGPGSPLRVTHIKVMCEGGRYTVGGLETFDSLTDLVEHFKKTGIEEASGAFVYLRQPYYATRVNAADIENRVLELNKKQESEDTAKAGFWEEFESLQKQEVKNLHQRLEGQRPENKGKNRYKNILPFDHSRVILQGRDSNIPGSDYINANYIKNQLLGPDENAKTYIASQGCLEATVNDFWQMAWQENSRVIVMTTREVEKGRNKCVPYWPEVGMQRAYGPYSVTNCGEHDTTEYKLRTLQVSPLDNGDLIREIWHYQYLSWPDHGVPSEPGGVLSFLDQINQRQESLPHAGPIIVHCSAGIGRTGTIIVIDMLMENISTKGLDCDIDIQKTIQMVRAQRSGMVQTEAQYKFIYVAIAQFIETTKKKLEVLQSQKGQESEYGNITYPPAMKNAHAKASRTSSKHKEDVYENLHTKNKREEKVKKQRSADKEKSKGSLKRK
Sequence of human Protein Tyrosine Phosphatase Receptor Type B (PTPRB), PTPRB (gene 5787) (P23467 whole entry, looked up): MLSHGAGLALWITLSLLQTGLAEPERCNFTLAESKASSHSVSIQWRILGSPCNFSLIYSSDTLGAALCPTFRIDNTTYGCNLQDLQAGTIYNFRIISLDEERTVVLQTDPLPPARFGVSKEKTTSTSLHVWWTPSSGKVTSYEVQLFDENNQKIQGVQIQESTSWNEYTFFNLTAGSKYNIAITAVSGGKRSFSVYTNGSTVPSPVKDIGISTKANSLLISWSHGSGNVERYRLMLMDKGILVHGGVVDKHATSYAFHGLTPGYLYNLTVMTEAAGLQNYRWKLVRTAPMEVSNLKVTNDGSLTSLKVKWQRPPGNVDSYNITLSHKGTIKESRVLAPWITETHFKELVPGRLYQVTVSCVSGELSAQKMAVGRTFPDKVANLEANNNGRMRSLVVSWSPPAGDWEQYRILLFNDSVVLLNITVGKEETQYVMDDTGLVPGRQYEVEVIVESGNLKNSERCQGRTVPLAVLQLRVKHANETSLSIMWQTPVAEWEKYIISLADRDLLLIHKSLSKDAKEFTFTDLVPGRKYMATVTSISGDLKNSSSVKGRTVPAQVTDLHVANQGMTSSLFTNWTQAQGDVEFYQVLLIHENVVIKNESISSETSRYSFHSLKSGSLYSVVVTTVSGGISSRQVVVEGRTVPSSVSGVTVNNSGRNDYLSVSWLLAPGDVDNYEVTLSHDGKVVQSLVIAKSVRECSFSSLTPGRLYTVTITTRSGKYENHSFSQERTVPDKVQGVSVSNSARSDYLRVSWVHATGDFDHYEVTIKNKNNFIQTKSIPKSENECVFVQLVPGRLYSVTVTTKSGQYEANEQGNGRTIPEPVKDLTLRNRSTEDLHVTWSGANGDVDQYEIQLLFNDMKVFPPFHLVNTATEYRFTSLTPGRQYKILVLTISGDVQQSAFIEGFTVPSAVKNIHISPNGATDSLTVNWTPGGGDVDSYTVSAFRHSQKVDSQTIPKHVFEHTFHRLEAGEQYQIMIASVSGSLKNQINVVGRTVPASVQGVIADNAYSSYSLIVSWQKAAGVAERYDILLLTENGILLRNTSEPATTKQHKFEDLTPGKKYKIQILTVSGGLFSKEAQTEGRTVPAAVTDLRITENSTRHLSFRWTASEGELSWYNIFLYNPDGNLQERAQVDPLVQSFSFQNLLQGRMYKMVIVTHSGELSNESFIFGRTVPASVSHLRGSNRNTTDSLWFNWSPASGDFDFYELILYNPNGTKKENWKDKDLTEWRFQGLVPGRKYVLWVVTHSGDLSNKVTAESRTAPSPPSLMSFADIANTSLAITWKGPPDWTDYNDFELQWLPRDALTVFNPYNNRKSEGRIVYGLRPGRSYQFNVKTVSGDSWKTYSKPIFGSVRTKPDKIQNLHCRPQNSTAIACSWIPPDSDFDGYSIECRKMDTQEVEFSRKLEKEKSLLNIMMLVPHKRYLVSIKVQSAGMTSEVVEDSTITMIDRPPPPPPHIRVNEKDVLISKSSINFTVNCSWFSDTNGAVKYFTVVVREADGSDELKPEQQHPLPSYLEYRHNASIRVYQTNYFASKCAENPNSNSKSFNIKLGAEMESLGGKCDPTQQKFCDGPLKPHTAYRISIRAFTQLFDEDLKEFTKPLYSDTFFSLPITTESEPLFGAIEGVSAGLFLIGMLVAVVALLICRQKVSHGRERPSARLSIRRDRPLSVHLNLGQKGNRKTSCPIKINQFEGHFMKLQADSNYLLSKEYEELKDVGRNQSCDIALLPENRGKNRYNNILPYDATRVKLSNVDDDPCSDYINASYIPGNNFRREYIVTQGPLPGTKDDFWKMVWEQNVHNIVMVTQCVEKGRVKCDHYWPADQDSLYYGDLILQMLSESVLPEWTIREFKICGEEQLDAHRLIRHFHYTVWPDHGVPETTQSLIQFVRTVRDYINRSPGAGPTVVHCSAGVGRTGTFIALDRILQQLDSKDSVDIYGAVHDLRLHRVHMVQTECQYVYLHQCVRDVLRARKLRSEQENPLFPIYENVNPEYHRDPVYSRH

## CCCCCCCCCCCCc1ccccc1S(=O)(=O)O
[1]
  AC50: 13.3 µM (active)
[2]
  AC50: 13.4 µM (active)
[3]
  AC50: 25 µM (active)

## ClC1=C(Cl)C(Cl)(Cl)C(Cl)=C1Cl
[1]
  outcome: inactive

## COc1ccc([N+](=O)[O-])cc1N
[2]
  outcome: inactive

## COCC(C)OCC(C)O (stereo unspecified)
[3]
  outcome: inactive
